The values that follow come from the OligoGym collection.
Also: reference of the scale not given here.

One experiment deals with SQRDL. Description: pooled miR-30 sensor sort-seq; sequence = guide strand. Conditions: shRNA.
TTTGGCACCAGCACCCACCAGT gave a sensor-assay potency score (higher = more potent) of -0.354. For the sequence AATCTTCTCATAGTCCAGCTGG, the sensor-assay potency score (higher = more potent) is -0.573. For TTTCATATGAAATCACTTGGGT, the sensor-assay potency score (higher = more potent) was 0.204.

For the sequence TTCTTTATCCACATCCACCCAA, the sensor-assay potency score (higher = more potent) is -0.645. TTAACTGAATAATTCGACCCTA registered a sensor-assay potency score (higher = more potent) of 0.0839.

Sequence ATAATTACAGAAATTGTCCTAT came in with a sensor-assay potency score (higher = more potent) of 0.475. Same read-out and setting: under TTTAATCTTCTCATAGTCCAGC stands 0.0208. Same read-out and setting: the result for TAACTGAATAATTCGACCCTAT reads -0.071; that for TTGGTCACCATTACCCATCAAG, -1.14; that for TTGTCCTATCAAGTATTCCTGA, -0.574. In turn, TTTCTTGTAGTTAACAGTGAGG had a sensor-assay potency score (higher = more potent) of -0.847.

The target in a further experiment is SRCAP. Described as above. The settings on record: shRNA.
Sequence TTCCACTTGCTCTTCTGCCTGT yielded a sensor-assay potency score (higher = more potent) of 0.497.

TTTATCTCCAACACCTGAGGGG showed a sensor-assay potency score (higher = more potent) of 0.481.

For the sequence AACTCTAGTAGATCCATCCAGG, the sensor-assay potency score (higher = more potent) was -0.807.

In the case of TTGTTCTTCAACTTCAATCGTT, the sensor-assay potency score (higher = more potent) amounted to 0.0088. TATAGTATCCTCTTCATCCTCC registered a sensor-assay potency score (higher = more potent) of 0.687. In turn, TCAACATCCACCTTAACTCGGC came in with a sensor-assay potency score (higher = more potent) of 0.0488.

Consider TAGACCTTCATTATACTCTTGG, for which the sensor-assay potency score (higher = more potent) worked out at 0.352. TTGCTTGAATTGCACCACCTTC displayed a sensor-assay potency score (higher = more potent) of -1.29. TAGAGGACACAGGACTAGCAAG yielded a sensor-assay potency score (higher = more potent) of -1.62. For TTCACCACCACCACTGTCCGGC, the sensor-assay potency score (higher = more potent) amounted to 0.285. TGTTCTTCAACTTCAATCGTTT: the sensor-assay potency score (higher = more potent) is -0.243. Take TTAATGACAATGTCTGAGTTGG: the sensor-assay potency score (higher = more potent) is 0.105.

Another experiment addresses SRCRB4D. The description is as above. The settings on record: shRNA.
The sequence TACACGTCCCTCGCATCGGTGG showed a sensor-assay potency score (higher = more potent) of -1.14. TGCTCTACTGGTTAACATCTTC came in with a sensor-assay potency score (higher = more potent) of -0.561. With TTGTCCAGCAGGATGTGTCCGG, the sensor-assay potency score (higher = more potent) was -0.554. TTCATCACACAGGACAGCCACA returned a sensor-assay potency score (higher = more potent) of -1.36. TCTACTGGTTAACATCTTCCTT showed a sensor-assay potency score (higher = more potent) of -0.575.

For the sequence TTGGCGTCCACCACGTCCCAGT, the sensor-assay potency score (higher = more potent) is -1.07. The sequence TAACATCTTCCTTGTTGGGGGC yielded a sensor-assay potency score (higher = more potent) of -0.0485. TTAACATCTTCCTTGTTGGGGG had a sensor-assay potency score (higher = more potent) of 0.296. Turning to TCGTAGGAGGTGCTCTACTGGT, the sensor-assay potency score (higher = more potent) is -1.24.

In turn, TTGACCAGACGTAGATGCCCGT yielded a sensor-assay potency score (higher = more potent) of -0.902. On the same count and under the same terms, the result for TTCGCAGTGCACGTTGTCCAGC reads -0.781.

Take TTTTCCATTCGGCAGTGTCGTA: the sensor-assay potency score (higher = more potent) is -1.69.

In the next experiment the target is SRC. The description is as above. The settings on record: shRNA.
TCTGTGTTGTTGACAATCTGGA: the sensor-assay potency score (higher = more potent) amounted to 0.0722. Sequence TGTCTGTCCTGTGCTGAGCGAG showed a sensor-assay potency score (higher = more potent) of -1.15. On the same count and under the same terms, the result for TCCGACTTGATGGTGAAGCGGC reads -0.784.

Turning to TCGTGGTCTCACTTTCTCGCAC, the sensor-assay potency score (higher = more potent) was -0.731.

Sequence TCATTGTCTTCAATGAGCCGAG yielded a sensor-assay potency score (higher = more potent) of -0.463.
